MARV entry inh: blocks Marburg virus binding to or entry into cells; Marburg virus pseudotyped entry inhibition, cell reporter; hit rate 1.8% among 300,000; AID 540276; Potency, µM (highest dose often 37.8 µM), without a hit: at the top dose activity change, negative = inhibition, most hits filed as inhibitors; calls by dose curve; tested in HEK293 cells; also: potency is read from the fitted curve at half-maximal effect
Lassa entry inh: inhibitors of Lassa virus binding or cell entry; Potency, µM (highest dose often 37.9 µM), for the others: at the highest dose activity change, negative = inhibition, actives largely listed as inhibitors; Lassa virus pseudotype entry inhibition, cell reporter; hit rate 1.2% among 300,000; calls by dose curve; tested in HEK293 cells; also: potency is read from the fitted curve at half-maximal effect; nearly all actives have a fitted effect of over 50% in size
VACV mCherry inh: vaccinia inhibition (mCherry reporter); Vaccinia virus mCherry reporter infection, fluorescence; Potency, µM (highest dose often 36.5 µM), without a hit: at the top dose activity change, negative = inhibition, hits mostly inhibitors; hit rate 0.63% among 310,000; calls by dose curve; tested in A549 cells; also: potency is read from the fitted curve at half-maximal effect; nearly all actives have a fitted effect of over 35% in size
FMDV inh: blocks foot and mouth disease virus | FMDV antiviral cell-based qHTS | Potency, µM (series often up to 57.9 µM), inactives show at the highest dose activity change, negative = inhibition, usual class: inhibitors | hit rate 1.2% among 410,000; calls by dose curve; tested in HEK293T cells; also: read-out not given here; potency is read from the fitted curve at half-maximal effect; nearly all actives have a fitted effect of over 45% in size
HCMV inh: human cytomegalovirus inhibition; hit rate 4.5% among 410,000; HFF cells, HCMV-luciferase reporter, 72 h; stronger effect = lower value; AID 1259415; activity change, negative = inhibition, % at 57.5 µM; in the data active = activity change below about -60%; inconclusive = no clear call, values can overlap the other calls; inactive = above about -39%
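Two-dose cell screen: HFF monolayers treated with compounds and infected with luciferase-expressing HCMV at 1 PFU/cell, 72 h at 37C, then lysed for luciferase measurement.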
VACV Venus inh: inhibitors of vaccinia virus (Venus reporter); Vaccinia virus Venus reporter expression, fluorescence; Potency, µM (top dose mostly 36.5 µM), for the others: at the top dose activity change, negative = inhibition, actives largely listed as inhibitors; hit rate 0.46% among 330,000; calls by dose curve; tested in A549 cells; also: potency is read from the fitted curve at half-maximal effect; nearly all actives have a fitted effect of over 30% in size
* marks the source's active call; other numbers are inactive results; [ ] = remark or other dose. Compounds with a hit are over-represented: about 6.5% of the library has one in this group of screens. % is scaled to controls: 0 for no effect and ±100 for the full control effect.

How did COc1cc(/C=C2\C(=O)NC(=O)N(c3ccccc3)C2=O)cc(OC)c1OC do in these assays?
MARV entry inh: inconclusive; Lassa entry inh: 1.2%; FMDV inh: inconclusive; HCMV inh: 12.6; VACV Venus inh: -6.4%

How did Oc1ccc(F)c2cccnc12 do in these assays?
MARV entry inh: inconclusive; Lassa entry inh: 20.2%; VACV mCherry inh: -6.1%; FMDV inh: 0.0%; HCMV inh: -28.3; VACV Venus inh: -15.7%

Results for CCOC(=O)CSC(=S)NC(=O)c1ccc(OC)cc1 ?
MARV entry inh: -2.1%; Lassa entry inh: 5.3%; VACV mCherry inh: inactive; FMDV inh: -16.3%; HCMV inh: -86.9*; VACV Venus inh: -18.4%

Results for COc1ccc(OC)c(NC(=O)CSc2ncnc3c2cnn3-c2ccccc2Cl)c1 ?
MARV entry inh: 1.83µM*; Lassa entry inh: inconclusive; FMDV inh: 7.94µM*

What do the screens show for `O=C1c2ccccc2-c2nnc(-c3ccccc3)cc21`?
MARV entry inh: inconclusive; Lassa entry inh: inconclusive; VACV mCherry inh: -7.4%; FMDV inh: -17.5%; HCMV inh: 11.8; VACV Venus inh: 2.8%

Results for Cc1cc(-c2nnc3n2N=C(c2ccc(-c4ccccc4)cc2)CS3)n[nH]1 ?
MARV entry inh: inconclusive; Lassa entry inh: inconclusive; VACV mCherry inh: 11.2µM*; FMDV inh: inconclusive; HCMV inh: 77.3; VACV Venus inh: inconclusive

What do the screens show for `O=C(Nc1nc(-c2ccc([N+](=O)[O-])cc2)cs1)c1c(F)cccc1F`?
MARV entry inh: -17.0%; Lassa entry inh: inconclusive; FMDV inh: -17.4%; HCMV inh: -12.0

Results for O=C1CCCN2N=C(SCC(=O)Nc3cccc(C(F)(F)F)c3)SC2=N1 ?
MARV entry inh: inconclusive; Lassa entry inh: -29.4%[46.1 µM]; VACV mCherry inh: -18.8%; FMDV inh: -13.8%; HCMV inh: -86.5*; VACV Venus inh: -1.1%

Results for COc1ccccc1C1(O)CCN(CC(=O)Nc2nc(-c3ccccc3)cs2)CC1 ?
MARV entry inh: inconclusive; Lassa entry inh: 5.62µM*; VACV mCherry inh: -19.7%; FMDV inh: 25.1µM*; HCMV inh: -12.0; VACV Venus inh: -10.0%

What do the screens show for `CN(C)c1ccc(C=Nc2cnc3ccccc3c2)cc1`?
VACV mCherry inh: -15.9%; VACV Venus inh: -15.7%

What do the screens show for `O=C(O)c1ccc(/C=N\Nc2ccc(S(=O)(=O)N3CCOCC3)cc2[N+](=O)[O-])cc1`?
FMDV inh: 3.5%; HCMV inh: -1.1

What do the screens show for `Cc1cc(C)c(C)c(S(=O)(=O)ON2C(=O)c3ccccc3C2=O)c1C`?
MARV entry inh: inconclusive; Lassa entry inh: inconclusive; VACV mCherry inh: -14.2%; FMDV inh: inconclusive; HCMV inh: -75.5*; VACV Venus inh: -18.6%

Results for CCCNC(=O)CN1C(=O)c2cccnc2Sc2ccccc21 ?
Lassa entry inh: 16.5%[46.1 µM]; VACV mCherry inh: 5.5%; FMDV inh: 19.3%; HCMV inh: 33.7; VACV Venus inh: -7.7%

Results for O=C(Cc1ccccc1)N1CC(=O)N2[C@@H](CO)[C@@H](c3ccc(Br)cc3)[C@@H]2C1 ?
HCMV inh: 0.7

What do the screens show for `COc1ccc(CNC(=O)c2csc(N3CCN(CCc4ccccc4)C3=O)n2)cc1OC`?
HCMV inh: -85.9*

How did COc1ccc([C@]23Cc4cc(C#N)ccc4[C@H](O2)c2c(cc(C)n(-c4ccccc4)c2=O)O3)cc1 do in these assays?
MARV entry inh: 2.3%[14.2 µM]

What do the screens show for `COc1ccc(-c2cn3cccnc3n2)cc1NC(=O)Cc1ccccc1`?
Lassa entry inh: -1.5%[46.1 µM]; VACV mCherry inh: -12.5%; FMDV inh: inconclusive; HCMV inh: inconclusive; VACV Venus inh: -2.9%

What do the screens show for `CC[C@@H](C)[C@H]1O[C@]2(CC[C@@H]1C)C[C@@H]1C[C@@H](C/C=C(\C)[C@@H](O[C@H]3C[C@H](OC)[C@@H](O[C@H]4C[C@H](OC)[C@@H](O)[C@H](C)O4)[C@H](C)O3)[C@@H](C)/C=C/C=C3\CO[C@@H]4[C@H](O)C(C)=C[C@@H](C(=O)O1)[C@]34O)O2`?
MARV entry inh: 6.31µM*; Lassa entry inh: inconclusive

Results for CC(C)Cc1nc2cc(NS(=O)(=O)N(C)C)cc(C(=O)N3CCc4ccccc4C3)c2n1C ?
VACV mCherry inh: -10.3%; FMDV inh: 12.0%; VACV Venus inh: 6.6%

What do the screens show for `CCOc1ccc2c(c1)OC1(CCC(C)C1)CC2=O` (stereo not given)?
VACV mCherry inh: inactive; FMDV inh: -0.4%; HCMV inh: -5.6; VACV Venus inh: -22.1%

How did CCNc1nc(NCC)nc(-n2cc(C(=O)c3cc(Cl)ccc3O)cn2)n1 do in these assays?
VACV mCherry inh: inconclusive; VACV Venus inh: -24.6%

How did CCCS(=O)(=O)NCc1c(C)ncc2c1CCN(C(=O)/C=C/c1ccccc1)C2 do in these assays?
VACV mCherry inh: -15.7%; FMDV inh: -8.9%; VACV Venus inh: -7.1%

Results for CC[C@@]1(O)C(=O)OCc2c1cc1n(c2=O)Cc2cc3c(N)cccc3nc2-1 ?
VACV mCherry inh: inconclusive; FMDV inh: inconclusive; HCMV inh: -99.4*; VACV Venus inh: inconclusive

How did Cc1ccc(Cl)cc1N1CCN(C(=O)C2CCN(S(=O)(=O)Cc3ccccc3)CC2)CC1 do in these assays?
MARV entry inh: -8.7%[46.1 µM]; Lassa entry inh: -0.1%[46.1 µM]; VACV mCherry inh: -10.8%; FMDV inh: inconclusive; HCMV inh: -12.4; VACV Venus inh: 1.2%

How did Cc1cccc(C(=O)NCC(=O)OCc2nc(N)nc(Nc3ccccc3C)n2)c1 do in these assays?
FMDV inh: -6.6%; HCMV inh: 136.6

Results for C[C@@H](NCCCn1cnc2c(OCc3ccccc3)ncnc21)c1cccc2ccccc12 ?
VACV mCherry inh: inconclusive; FMDV inh: -26.5%; HCMV inh: -31.2; VACV Venus inh: inconclusive

How did Cc1[nH]n(-c2ccccc2)c(=O)c1C(c1ccccc1[N+](=O)[O-])C(C#N)C#N (stereo not given) do in these assays?
FMDV inh: inconclusive; HCMV inh: 37.5

What do the screens show for `Cc1ccc(NC(=O)N(Cc2c[nH]c3ccccc23)C2CCCCCC2)cc1C`?
MARV entry inh: inconclusive; Lassa entry inh: 2.51µM*; VACV mCherry inh: inconclusive; FMDV inh: 19.2%; HCMV inh: -4.0; VACV Venus inh: 9.8%

How did CC(C)C[C@H]1CN([C@@H](CC(C)C)CN2CCCC2CN2C(=S)NC[C@@H]2Cc2ccc(O)cc2)C(=S)N1CC1CCCCC1 (stereo not given in full) do in these assays?
VACV mCherry inh: inconclusive; FMDV inh: inconclusive; HCMV inh: -107.4*; VACV Venus inh: inconclusive

How did c1cncc(-c2cncnc2NC2CCNCC2)c1 do in these assays?
FMDV inh: -11.5%

How did COc1ccc(OC)c(-c2csc(NC(=O)C3c4ccccc4Oc4ccccc43)n2)c1 do in these assays?
MARV entry inh: -7.2%; Lassa entry inh: inconclusive; VACV mCherry inh: -12.0%; FMDV inh: -23.6%; HCMV inh: -65.8*; VACV Venus inh: -16.5%
